{"source": "the supplement of paper PMC10338343", "note": "± gives the standard deviation.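 Also: 1 nM active piRISC with 0.1 nM target library at 33 °C single turnover.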"}
{"test_system": "MILI (PIWIL2) piRISC loaded with L1MC piRNA (26 nt)", "experiment": "pre-steady-state target cleavage rate (min^-1); guide: L1MC piRNA 5'p-UAACUAAAUACUAUGCAAGCUGUAGG; MIWI and MILI are mouse PIWI proteins and EfPiwi is from a freshwater sponge; tags in brackets are library labels; higher = faster piRNA-guided slicing of the target", "details": "auxiliary factor: 500 nM mouse GTSF1", "method_in_brief": "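The pre-steady-state cleavage rate was derived from a burst-and-steady-state fit of Cleave-'n-Seq data. For these assays, 1 nM active affinity-purified piRISC loaded with a single synthetic guide was mixed with […] a transcribed, DNA-blocked target RNA library in HEPES–potassium acetate buffer at 33 °C, with or without 500 nM GTSF1 partner protein, for 0–8 or 0–960 min. Sequencing counts of uncleaved targets were normalised to depth and to weakly complementary targets, and k3 was capped at 0.0001 min^-1 after three trials were pooled.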"}
{"sequence": "UCCUGGUACAGCUUGCAUAGUAUCUUAGUUA", "pre-steady-state target cleavage rate": "0.188 ± 0.031"}
{"sequence": "UCCUGCUACAGCUUGAUAGUAUUUAGUUA", "pre-steady-state target cleavage rate": "0.133 ± 0.017"}
{"sequence": "UCCUCCUACCAGCUUGCAUAGUAUUUAGUUA", "pre-steady-state target cleavage rate": "0.275 ± 0.017"}
{"sequence": "UCCUGGAUCAGCUUGCAUCGUAUUUAGUUA", "pre-steady-state target cleavage rate": "0.0942 ± 0.012"}
{"sequence": "UCCUGGAUGUCCUUGCCUAGUAUUUAGUUA", "pre-steady-state target cleavage rate": "0.0522 ± 0.0084"}
{"sequence": "UCCUGCUUGAGCUUGCAUAGUAUUUAGUAA", "pre-steady-state target cleavage rate": "0.172 ± 0.021"}
{"sequence": "UCCUGGAUGAGCAUGCAUUGUAUUUAGUUA", "pre-steady-state target cleavage rate": "0.0714 ± 0.013"}
{"sequence": "UCCUGCUACAGCUUGGAUAGUAUAUAGUUA", "pre-steady-state target cleavage rate": "0.222 ± 0.026"}
{"sequence": "UCCUGGUACAGCUAGCAUAGUAUUUAGUUA", "pre-steady-state target cleavage rate": "0.259 ± 0.017"}
{"sequence": "UCCUGCUAACAGCUUGCAUAGUAUUUAGUUA", "pre-steady-state target cleavage rate": "0.307 ± 0.033"}
{"sequence": "UCCUGCUACAGCUUGCUUUGUAUUUAGUUA", "pre-steady-state target cleavage rate": "0.183 ± 0.015"}
{"sequence": "UCCUGGAUGAGCUAGCAUUGUAUUUAGUUA", "pre-steady-state target cleavage rate": "0.0518 ± 0.0092"}
{"sequence": "UCCUGGAACAGCUAGCAUAGUAUUUAGUUA", "pre-steady-state target cleavage rate": "0.242 ± 0.019"}
{"sequence": "UCCUGGUAGUCCUUGCAUAGUAUUUAGUUA", "pre-steady-state target cleavage rate": "0.126 ± 0.018"}
{"sequence": "UCCUGCUACAGCUUGCAUACUAUUUAGUUA", "pre-steady-state target cleavage rate": "0.0775 ± 0.012"}
{"sequence": "UCCUGGAUGAGCUAGCAUAGUUUUUAGUUA", "pre-steady-state target cleavage rate": "0.0185 ± 0.0066"}
{"sequence": "UCCUGGAUGAAGCUUGCAUAGUAUUUAGUUA", "pre-steady-state target cleavage rate": "0.224 ± 0.02"}
{"sequence": "UCCUCCUAAAGCUUGCAUAGUAUUUAGUUA", "pre-steady-state target cleavage rate": "0.157 ± 0.019"}
{"sequence": "UCCUGGAUGUGCUUGCAUAGUAUAUUAGUUA", "pre-steady-state target cleavage rate": "0.111 ± 0.016"}
{"sequence": "UCCUGCUACAGGUUGCAUAGUAAUUAGUUA", "pre-steady-state target cleavage rate": "0.216 ± 0.032"}
{"sequence": "UCCUCCUACAGCUUCAUAGUAUUUAGUUA", "pre-steady-state target cleavage rate": "0.238 ± 0.013"}
{"sequence": "UCCUGGAUCAGCUUGCAUAGUAUAAAGUUA", "pre-steady-state target cleavage rate": "0.171 ± 0.018"}
{"sequence": "UCCUGGUACAGCUAGCAUAGUAUUAAGUUA", "pre-steady-state target cleavage rate": "0.198 ± 0.032"}
{"sequence": "UCCUGGAUGACCUUGGAUAGUAUUUAGUUA", "pre-steady-state target cleavage rate": "0.14 ± 0.013"}
